In PubChem BioAssay AID1159580 (chemical genetic matrix, 2015):
Values joined by “and” are separate entries in the source; they are usually repeats but may differ in a detail not shown here. Equal entries are not always repeated. Screen size: about 5,500 compounds; about 2,000 (36%) were called active. Roughly 18% stayed inconclusive and do not appear here. No stated cut-off is given here; in the data, active means normalized growth mostly below about 0.91 (no sharp cut-off); inconclusive means no clear call, values can overlap the other calls; inactive means mostly above about 0.92. The list shows a part of the results.

Assay: chemical genetic growth profiling, strain panel (AID 1159580);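 further: tested at 20 µM; growth read once vehicle control cultures reached saturation at 30 °C; 1 = growth at the plate median or of vehicle wells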
Details: S. cerevisiae deletion strains, growth OD

Measured: normalized growth

CN(C)CCCN1c2ccccc2Sc2ccccc21
inactive: locus YAL013W, strain DEP1, stronger effect = lower value 0.988 and 0.967 | locus YAL021C, strain ccr4, stronger effect = lower value 0.92 | locus YAL026C, strain drs2, stronger effect = lower value 0.936 | locus YAL030W, strain snc1, stronger effect = lower value 1.01 | locus YAL040C, strain CLN3, stronger effect = lower value 0.964 | locus YBL061C, strain skt5, stronger effect = lower value 1 | locus YBR009C, strain hhf1, stronger effect = lower value 0.985 | locus YBR021W, strain FUR4, stronger effect = lower value 0.961 | locus YBR023C, strain chs3, stronger effect = lower value 1 | locus YBR171W, strain sec66, stronger effect = lower value 0.996 | locus YBR229C, strain ROT2, stronger effect = lower value 0.999 | locus YBR231C, strain swc5, stronger effect = lower value 1.03 | locus YBR279W, strain paf1, stronger effect = lower value 0.977 | locus YCL011C, strain gbp2, stronger effect = lower value 0.996 | locus YCL016C, strain dcc1, stronger effect = lower value 1.01 | locus YCL029C, strain bik1, stronger effect = lower value 1.02 | locus YCL061C, strain MRC1 (second series), stronger effect = lower value 0.983 | locus YCL061C, strain MRC1, stronger effect = lower value 0.993 | locus YCL069W, strain vba3, stronger effect = lower value 0.978 | locus YCR088W, strain abp1, stronger effect = lower value 0.984 | locus YDL005C, strain med2, stronger effect = lower value 1.03 | locus YDL035C, strain GPR1, stronger effect = lower value 1.02 | locus YDL040C, strain nat1, stronger effect = lower value 1 | locus YDL074C, strain BRE1, stronger effect = lower value 1.01 | locus YDL101C, strain DUN1, stronger effect = lower value 1.03 | locus YDL134C, strain PPH21, stronger effect = lower value 1.01 | locus YDL185W, strain tfp1, stronger effect = lower value 1.01 | locus YDL192W, strain arf1, stronger effect = lower value 1.02 | locus YDR001C, strain nth1, stronger effect = lower value 0.985 | locus YDR069C, strain doa4, stronger effect = lower value 0.94 | locus YDR101C, strain arx1, stronger effect = lower value 1.01 | locus YDR137W, strain rgp1, stronger effect = lower value 1.13 | locus YDR150W, strain NUM1, stronger effect = lower value 1.01 | locus YDR159W, strain sac3, stronger effect = lower value 0.984 | locus YDR162C, strain NBP2, stronger effect = lower value 1 | locus YDR195W, strain ref2 1.07 | locus YDR297W, strain sur2, stronger effect = lower value 1.01 | locus YDR318W, strain mcm21, stronger effect = lower value 1.02 | locus YDR334W, strain swr1, stronger effect = lower value 0.95 | locus YDR335W, strain msn5, stronger effect = lower value 0.994 | locus YDR363W, strain ESC2, stronger effect = lower value 0.976 | locus YDR388W, stronger effect = lower value 1.01 | locus YDR392W, strain spt3, stronger effect = lower value 1.09 | locus YDR502C, strain sam2, stronger effect = lower value 1.01 | locus YEL003W, strain gim4, stronger effect = lower value 0.994 | locus YEL037C, strain rad23, stronger effect = lower value 0.976 | locus YEL061C, strain CIN8 (second series), stronger effect = lower value 0.96 | locus YEL061C, strain CIN8, stronger effect = lower value 1 | locus YER002W, strain NOP16, stronger effect = lower value 0.988 | locus YER015W, strain faa2, stronger effect = lower value 0.991 | locus YER016W, strain bim1, stronger effect = lower value 0.986 | locus YER110C, stronger effect = lower value 1.02 | locus YER111C, strain swi4, stronger effect = lower value 0.973 | locus YER155C, strain BEM2 (second series), stronger effect = lower value 1.01 | locus YER155C, strain BEM2, stronger effect = lower value 1 | locus YER167W, strain BCK2, stronger effect = lower value 1.01 | locus YFR010W, strain ubp6, stronger effect = lower value 0.92 | locus YGL078C, strain dbp3, stronger effect = lower value 1.01 | locus YGL086W, strain mad1, stronger effect = lower value 1.02 | locus YGL167C, strain pmr1, stronger effect = lower value 0.981 | locus YGL173C, strain kem1, stronger effect = lower value 0.981 | locus YGL227W, strain vid30, stronger effect = lower value 0.996 | locus YGL240W, strain doc1, stronger effect = lower value 1.04 | locus YGL248W, strain PDE1, stronger effect = lower value 1 | locus YGL253W, strain hxk2, stronger effect = lower value 0.994 | locus YGR078C, strain PAC10, stronger effect = lower value 1.01 | locus YGR135W, strain pre9, stronger effect = lower value 0.993 | locus YGR229C, strain SMI1, stronger effect = lower value 0.971 | locus YGR252W, strain gcn5, stronger effect = lower value 0.975 | locus YHR013C, strain ard1, stronger effect = lower value 0.964 | locus YHR027C, strain rpn1, stronger effect = lower value 0.989 | locus YHR030C, strain SLT2, stronger effect = lower value 1 and 1.01 | locus YHR079C, strain IRE1 (second series), stronger effect = lower value 1.01 | locus YHR079C, strain IRE1, stronger effect = lower value 1.01 | locus YHR094C, strain hxt1, stronger effect = lower value 1.01 | locus YHR129C, strain ARP1, stronger effect = lower value 1.02 | locus YHR142W, strain chs7, stronger effect = lower value 1.01 | locus YHR200W, strain rpn10, stronger effect = lower value 1.02 | locus YIL066C, strain RNR3, stronger effect = lower value 1 | locus YIL073C, strain SPO22, stronger effect = lower value 1.02 | locus YIL125W, strain kgd1, stronger effect = lower value 1.01 | locus YIR030C, strain dcg1, stronger effect = lower value 1.02 | locus YJL092W, strain hpr5, stronger effect = lower value 0.989 | locus YJL095W, strain BCK1 (second series), stronger effect = lower value 1 | locus YJL095W, strain BCK1, stronger effect = lower value 0.987 and 1.02 | locus YJL115W, strain asf1, stronger effect = lower value 0.975 | locus YJL129C, strain trk1, stronger effect = lower value 1.01 | locus YJL134W, strain LCB3, stronger effect = lower value 1 | locus YJL154C, strain vps35, stronger effect = lower value 0.977 | locus YJL164C, strain tpk1, stronger effect = lower value 0.992 | locus YJL166W, strain qcr8, stronger effect = lower value 0.995 | locus YJL168C, strain set2, stronger effect = lower value 1.02 | locus YJL187C, strain SWE1 (second series), stronger effect = lower value 1 | locus YJR043C, strain POL32, stronger effect = lower value 1.02 | locus YJR066W, strain TOR1, stronger effect = lower value 0.963
